JMJD2A Tudor: inhibitors of human JMJD2A Tudor domain; O75164; AlphaScreen JMJD2A-Tudor / H3K4me3 peptide binding; Potency, µM (top dose mostly 114 µM), for inactives: top-dose activity change, negative = inhibition, hits mostly inhibitors; 390,000 tested, 4.4% active; note: potency is the fitted concentration of half-maximal effect; % is set by controls: 0 for no effect and ±100 for the full control effect; nearly all actives have a fitted effect of over 50% in size
PI5P4Ka inh: PI5P4K alpha (human) kinase inhibition | PI5P4Kalpha enzyme, ADP-Glo luminescence, 60 min; active compounds read low | max response, % | 330,000 tested, 1.2% active | AID 652105; active = max response of -50% or lower; inconclusive = between -30% and -50%; inactive = -30% or higher; note: value at the top dose of about 77 µM; % is set by controls: 0 for no effect and ±100 for the full control effect
Target sequence (P48426 whole entry, looked up): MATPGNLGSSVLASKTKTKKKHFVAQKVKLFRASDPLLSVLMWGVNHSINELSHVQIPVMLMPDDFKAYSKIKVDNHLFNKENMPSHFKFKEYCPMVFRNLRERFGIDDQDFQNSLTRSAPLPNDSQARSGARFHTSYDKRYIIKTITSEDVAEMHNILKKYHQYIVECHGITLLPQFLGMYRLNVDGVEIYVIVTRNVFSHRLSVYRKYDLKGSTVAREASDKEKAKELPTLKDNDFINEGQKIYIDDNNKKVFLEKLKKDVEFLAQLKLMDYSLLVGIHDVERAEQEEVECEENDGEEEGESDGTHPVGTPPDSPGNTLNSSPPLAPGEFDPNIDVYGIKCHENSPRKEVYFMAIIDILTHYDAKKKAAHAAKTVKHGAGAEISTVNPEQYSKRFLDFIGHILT
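Reactions run in 0.038 M HEPES pH 7.4, 0.28 mM EGTA, 0.1% CHAPS and 5% DMSO, with PI5P4Kalpha, substrate, compound and 5 microM ATP final, one hour at room temperature. Readout is ADP-Glo luminescence.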
BAZ2B inh: BAZ2B (human) inhibition. Q9UIF8. AlphaScreen BAZ2B-H3K14Ac peptide displacement. Potency, µM (highest dose often 114 µM), inactives show at the highest dose activity change, negative = inhibition, hits mostly inhibitors. 360,000 tested, 4.4% active. AID 504333; note: potency is the fitted concentration of half-maximal effect; % is set by controls: 0 for no effect and ±100 for the full control effect; nearly all actives have a fitted effect of over 60% in size
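BAZ2B 50 nM plus b-H3(5-23)K14Ac 50 nM, PBS pH 7.4/0.01% Tween-20, 30 min RT; compound added (max 110 uM), 30 min RT; streptavidin donor/Ni-chelate acceptor beads 10 ug/mL final, 20 min dark; AlphaScreen read.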
L3MBTL1 block: inhibitors of human L3MBTL1. Q9Y468. Potency, µM (top dose mostly 57.1 µM), for inactives: at the top dose activity, negative = inhibition, actives largely listed as inhibitors. AlphaScreen L3MBTL1–H3K9me1 peptide binding. 230,000 tested, 0.66% active; note: potency is the fitted concentration of half-maximal effect; % is set by controls: 0 for no effect and ±100 for the full control effect; nearly all actives have a fitted effect of over 60% in size
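AlphaScreen proximity signal between nickel-chelate acceptor and streptavidin donor beads (final 10 ug/mL) reports binding of 50 nM L3MBTL1 to 75 nM biotin-H3 K9me1 peptide; complex incubated with compounds 30 min at room temperature; cefsulodin titration as control.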
G9a block: G9a (human) methyltransferase inhibition; Q96KQ7; G9a H3K9 monomethylation, AlphaScreen, 2 h; Potency, µM (titrated, usually from 102 µM), without a hit: at the highest dose activity, negative = inhibition, usual class: inhibitors; 350,000 tested, 8.8% active; note: potency is the fitted concentration of half-maximal effect; % is set by controls: 0 for no effect and ±100 for the full control effect; nearly all actives have a fitted effect of over 75% in size
Target sequence (Q96KQ7 913-1193 limits assumed): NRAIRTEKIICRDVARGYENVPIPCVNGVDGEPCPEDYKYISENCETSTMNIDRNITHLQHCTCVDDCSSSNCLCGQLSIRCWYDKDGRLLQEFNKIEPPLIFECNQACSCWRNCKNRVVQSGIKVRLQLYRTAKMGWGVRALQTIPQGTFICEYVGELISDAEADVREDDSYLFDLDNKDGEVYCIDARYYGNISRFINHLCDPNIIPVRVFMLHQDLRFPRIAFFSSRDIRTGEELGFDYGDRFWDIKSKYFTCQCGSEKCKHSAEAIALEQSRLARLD
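AlphaScreen read-out: biotin-H3K9 peptide (500 nM) methylation by 20 nM enzyme with 20 uM SAM, 2 h at room temperature after 15 min compound preincubation; anti-monomethyl H3K9 antibody plus donor/acceptor beads, 10 min dark.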
HP1b binding inh: blocks HP1-beta chromodomain binding to methylated histone tails; P83916; 390,000 tested, 0.56% active; AlphaScreen HP1-beta / biotin-H3K9me3 peptide binding; Potency, µM (top dose mostly 114 µM), inactives show at the highest dose activity change, negative = inhibition, hits mostly inhibitors; note: potency is the fitted concentration of half-maximal effect; nearly all actives have a fitted effect of over 70% in size
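AlphaScreen: HP1-beta (50 nM) preformed 30 min with biotin-H3(1-18)K9me3 peptide (50 nM) in PBS pH 7.4, 0.01% Tween-20. Compound added for 30 min at RT, then streptavidin donor/nickel chelate acceptor beads (10 ug/mL) for 30 min.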
The depositor's hits bear a star; [ ] = another dose, or the depositor's remark. An excerpt weighted towards active compounds, which were near 11% of everything screened. Unless noted, calls come from the whole dose curve; as a rule, active = well fitted inhibition curve with a large enough effect; inconclusive = small, poorly fitted or top-dose-only effect; inactive = no such curve, though single readings can be large or run the other way.

For Cc1cccc(OCC(=O)OCc2cc(=O)n3nc(C4CCCCC4)sc3n2)c1 the results were JMJD2A Tudor -24.0%, BAZ2B inh -16.5%, G9a block 13.4%[59 µM] and HP1b binding inh 61.0%.
For Nc1nc2c(s1)CC(c1ccccc1)CC2 (stereo not given) the results were JMJD2A Tudor 5.5%[11.4 µM], PI5P4Ka inh 1.1, BAZ2B inh inconclusive, L3MBTL1 block -4.7%, G9a block 50.1µM* and HP1b binding inh -2.0%.
For CCNc1nc(C#N)nc(N2CCOCC2)n1 the results were JMJD2A Tudor -12.3%[57.1 µM] and HP1b binding inh 25.4%[57 µM].
`S=C1NC2=C(CCC/C2=C\c2ccc(Cl)cc2)C(c2ccc(Cl)cc2)N1` (stereo not given) gave JMJD2A Tudor -32.3%, PI5P4Ka inh -14.2, BAZ2B inh -31.3%, L3MBTL1 block inconclusive and HP1b binding inh 8.4%.
`COc1ccc2nc(N(CCN(C)C)C(=O)/C=C/c3cccs3)sc2c1` gave JMJD2A Tudor -27.4%, PI5P4Ka inh -4.5, G9a block 14.1µM* and HP1b binding inh 28.5%.
COc1ccc(Cn2c(=O)c3ccccc3n3c(-c4ccc(C)cc4)nnc23)cc1 was read as JMJD2A Tudor -10.6%, BAZ2B inh -8.1%, G9a block -33.9%[59 µM] and HP1b binding inh 30.8%.
For O=C(COc1ccccc1F)Nc1nnc(-c2ccncc2)s1 the results were JMJD2A Tudor 20µM*, BAZ2B inh -34.0%, G9a block 70.8µM* and HP1b binding inh 21.2%.
For COc1ccc(CCNC(=O)c2ccc3c(c2)CCN3S(C)(=O)=O)cc1OC the results were JMJD2A Tudor -21.7%, BAZ2B inh -0.7%, G9a block 16.8%[59 µM] and HP1b binding inh 42.4%.
Cc1ccc(Cl)cc1N1CCN(S(=O)(=O)c2c(C)[nH]c(=O)[nH]c2=O)CC1 was read as JMJD2A Tudor -9.0%, PI5P4Ka inh 0.0, BAZ2B inh 4.3%, L3MBTL1 block -1.1%, G9a block 43.6%[12.7 µM] and HP1b binding inh 29.7%.
For CCOc1ccc(NC(=S)NCCCn2ccnc2)cc1 the results were JMJD2A Tudor -5.0%, PI5P4Ka inh -6.3, BAZ2B inh -0.2%, L3MBTL1 block -1.4%, G9a block 8.3%[59 µM] and HP1b binding inh 31.1%.
Screening O=C(O)c1cnc2[nH]c3ccccc3n2c1=O returned JMJD2A Tudor inconclusive, PI5P4Ka inh -1.8, BAZ2B inh -35.0%, L3MBTL1 block -0.3%, G9a block 50.1µM* and HP1b binding inh 0.4%.
`CN(C)c1ccc(C(C(=O)NCc2ccccc2)N(Cc2cccnc2)C(=O)c2snc(C(N)=O)c2N)cc1` (stereo not given) gave JMJD2A Tudor inconclusive, PI5P4Ka inh 1.8, BAZ2B inh inconclusive, G9a block 50.1µM* and HP1b binding inh 4.7%.
`CCCCCSc1ncnc2c1sc1nc(N3CCOCC3)c3c(c12)CCCC3` gave JMJD2A Tudor -0.3%, BAZ2B inh -2.1%, G9a block -2.8%[59 µM] and HP1b binding inh 33.7%.
COc1cc(Cl)ccc1NC(=S)N(CCCN1CCOCC1)Cc1cn(C)c2ccccc12 was read as JMJD2A Tudor inconclusive, PI5P4Ka inh 0.3, BAZ2B inh inconclusive, L3MBTL1 block -13.1%, G9a block 17.8µM* and HP1b binding inh inconclusive.
For CSc1ccc(Cl)c(C(=O)Nc2ccc(N3CCOCC3)cc2)c1 the results were JMJD2A Tudor -33.8%, PI5P4Ka inh -3.5, BAZ2B inh inconclusive, L3MBTL1 block 0.5%, G9a block 50.1µM* and HP1b binding inh 2.4%.
For Cc1ccc(-c2csc(=Nc3ccccc3)n2Cc2ccc3c(c2)OCO3)cc1C the results were JMJD2A Tudor inconclusive, BAZ2B inh 100µM*, G9a block 14.1µM* and HP1b binding inh -7.0%.
For O=C(c1ccc2c(c1)N(Cc1cccc(Cl)c1)C(=O)c1ccccc1S2(=O)=O)N1CCc2ccccc21 the results were JMJD2A Tudor -21.2%, BAZ2B inh -9.9%, G9a block inconclusive and HP1b binding inh 1.5%.
For CC(C)(C)c1ccc(OCCCNCc2ccccc2)cc1 the results were JMJD2A Tudor 3.55µM*, PI5P4Ka inh 9.8, BAZ2B inh inconclusive, L3MBTL1 block 2.2%, G9a block 10µM* and HP1b binding inh inconclusive.
For COc1ccc(NC(C)=[N+](C)CCNS(=O)(=O)c2ccc(Cl)cc2)cc1 the results were JMJD2A Tudor 25.1µM*, PI5P4Ka inh -22.3, BAZ2B inh 56.2µM*, G9a block inconclusive and HP1b binding inh inconclusive.
For COC(=O)c1[nH]c2cc(OC)c(OC)cc2c1NC(=O)CN1CCN(Cc2ccccc2)CC1 the results were BAZ2B inh -4.4%, L3MBTL1 block 3.6% and G9a block -8.7%[59 µM].
Screening CCOC(=O)c1ccc(-n2c(CCC(=O)O)ccc2-c2ccccc2)cc1O returned JMJD2A Tudor -33.3%, BAZ2B inh 44.7µM*, G9a block 17.8µM* and HP1b binding inh -24.5%.
O=C(NC(=S)Nc1ccc(F)cc1)c1ccc2c(c1)OCCO2 was read as JMJD2A Tudor -28.5%, PI5P4Ka inh 1.0, BAZ2B inh inconclusive, L3MBTL1 block -12.2%, G9a block inconclusive and HP1b binding inh 23.4%.
Screening COc1ccccc1Nc1nc(NCCO)c2ccccc2n1 returned BAZ2B inh -3.8%, L3MBTL1 block 3.3% and G9a block -36.6%.
For Cc1ccc(S(=O)(=O)N/N=C/c2cccc([N+](=O)[O-])c2)cc1 the results were JMJD2A Tudor -19.3%, PI5P4Ka inh 6.8, BAZ2B inh -4.2%, L3MBTL1 block -5.1%, G9a block inconclusive and HP1b binding inh 32.1%.
O=C(NCCN1CCc2ccccc2C1)C1CCN(S(=O)(=O)N2CCCCC2)CC1 was read as JMJD2A Tudor inconclusive, BAZ2B inh inconclusive, L3MBTL1 block 4.0%, G9a block 50.1µM* and HP1b binding inh 0.8%.
Screening CC(C)C(=O)NC(c1ccccc1)c1cc([N+](=O)[O-])c2cccnc2c1O (stereo not given) returned JMJD2A Tudor inconclusive, PI5P4Ka inh -15.2, BAZ2B inh 5.62µM*, L3MBTL1 block 10µM*, G9a block inconclusive and HP1b binding inh -9.1%.
